{"source": "PubChem BioAssay (Tox21)", "note": "Results filed as inconclusive are left out. A number with no mark means an inactive call. The call rests on the fitted dose curve; in most records, active means well fitted cell-killing curve with a large enough effect in the repeat runs; inconclusive means weak or mixed curves, or effect the other way; inactive means no such curve, though single readings can be large or run the other way. On the % scale 0 is the no-effect control and ±100 the full control effect.", "data": [{"assay": "qHTS assay to identify small molecule antagonists of the progesterone receptor (PR) signaling pathway - cell viability counter screen (AID 1346798); further: nearly all actives have a fitted effect of over 50% in size", "settings": "PR-UAS-bla HEK293T viability, CellTiter-Glo luminescence, 16 h; series mostly up to 92.4 µM; activity change, negative = cytotoxicity: at the top concentration", "from_the_text": "National Center for Advancing Translational Sciences [NCATS]\nNIH Chemical Genomics Center [NCGC]\nU.S. Environmental Protection Agency [EPA]\nNational Institutes of Environmental Health Sciences [NIEHS]\nNational Toxicology Program [NTP]\nU.S. Food and Drug Administration [FDA]\nProgesterone receptor (PR), a nuclear hormone receptor, plays an important role in development, metabolic homeostasis and reproduction. It is activated by the steroid hormone progesterone. Endocrine disrupting chemicals (EDCs) and their interactions with steroid hormone receptors like PR causes disruption of normal endocrine function. To identify the compounds that inhibit PR signaling, a PR-UAS-bla GripTite cell line i.e. PR-UAS-bla HEK293T (Invitrogen, Carlsbad, CA, USA) containing a beta-lactamase reporter gene under the control of an UAS response element was used to screen Tox21 10K compound library. The cytotoxicity of the Tox21 compound library against the PR-bla cell line was tested in parallel by measuring the cell viability using CellTiter-Glo assay in the same wells.\nTox21 Assay Protocol Summary:\nPR-UAS-bla HEK293T cells were dispensed at 3,000 cells/4 uL of assay medium containing 2% charcoal stripped FBS per well into black wall/clear-bottom 1536-well plates using a Multidrop Combi (ThermoFisher Scientific, Waltham, MA) dispenser. After the assay plates were incubated at a 37C and 5% CO2 for 4 hr, 23 nL of compounds dissolved in DMSO, positive controls or DMSO only was transferred to the assay plate by a Pintool station (Kalypsys, San Diego, CA), followed by addition of 1 uL of R5020 in assay medium using a Flying Reagent Dispenser (FRD, Aurora Discovery, San Diego, CA). The plates were incubated at 37C and 5% CO2 for 16 hr. Then 1 uL of LiveBLAzer B/G FRET substrate was added using a Flying Reagent Dispenser, the plates were incubated at room temperature for 2 hours, and fluorescence intensity was measured by an Envision plate reader (PerkinElmer, Shelton, CT). For cell viability readout that measures cytotoxicity, 4 uL/well of CellTiter-Glo reagent was added into the assay plates using a FRD. After 30 min incubation at room temperature, the luminescence intensity in the plates was measured using a ViewLux (PerkinElmer) plate reader.", "values": [{"smiles": "Cc1nc2ccccc2c(=O)o1", "activity change, negative = cytotoxicity": "15%"}, {"smiles": "CCOC(=O)C(C)(C)C", "activity change, negative = cytotoxicity": "-6.71%"}, {"smiles": "Cc1cc(O)c2c(c1)C(=O)c1cccc(O)c1C2=O", "activity change, negative = cytotoxicity": "-6.98% [at 42.5 µM]"}, {"smiles": "CCCCCCCC[Si](OCC)(OCC)OCC", "activity change, negative = cytotoxicity": "17.8%"}, {"smiles": "O=C(/C=C/c1ccccc1)NCCO", "activity change, negative = cytotoxicity": "-1.6% [at 42.5 µM]"}, {"smiles": "C=C(C)[C@@H]1CC[C@@H](C)C[C@@H]1O", "activity change, negative = cytotoxicity": "15.8%"}, {"smiles": "C[C@@H]1C[C@H]2[C@@H]3C[C@H](F)C4=CC(=O)C=C[C@]4(C)[C@@]3(F)[C@@H](O)C[C@]2(C)[C@@]1(O)C(=O)CO", "activity change, negative = cytotoxicity": "11.6% [at 42.5 µM]"}, {"smiles": "CCCCC(CC)C(=O)OC(C)C", "note": "(stereo not given)", "activity change, negative = cytotoxicity": "8.07%"}, {"smiles": "O=S1(=O)CCCC1", "activity change, negative = cytotoxicity": "3.71%"}, {"smiles": "CCCCCN(CCCOC)C(=O)C(CCC(=O)O)NC(=O)c1ccc(Cl)c(Cl)c1", "note": "(stereo not given)", "activity change, negative = cytotoxicity": "-4.07% [at 42.5 µM]"}, {"smiles": "CCCCCCCCCOCC1CO1", "note": "(stereo not given)", "activity change, negative = cytotoxicity": "13.8%"}, {"smiles": "CCCCCCCCOC(C)=O", "activity change, negative = cytotoxicity": "-5.24%"}, {"smiles": "NCCc1ccn[nH]1", "activity change, negative = cytotoxicity": "0.619% [at 42.5 µM]"}, {"smiles": "CN(C)CCCNCCC#N", "activity change, negative = cytotoxicity": "-11.1%"}, {"smiles": "CCCCCCCCC(=O)OCC", "activity change, negative = cytotoxicity": "5.07%"}, {"smiles": "CCCCCCCC/C=C\\CCCCCCCC(=O)OC[C@@H](O)[C@H]1OC[C@H](O)[C@H]1O", "activity change, negative = cytotoxicity": "3.17%"}, {"smiles": "O=S(=O)(O)SSS(=O)(=O)O", "activity change, negative = cytotoxicity": "5.3%"}, {"smiles": "C1=C\\CC/C=C\\CC/1", "activity change, negative = cytotoxicity": "-2.48%"}, {"smiles": "C/C=C(\\C)C(=O)OCC/C=C\\CC", "activity change, negative = cytotoxicity": "5.94%"}, {"smiles": "O=[Si]=O", "activity change, negative = cytotoxicity": "1.34%"}, {"smiles": "C=C[C@@H](C)CCC=C(C)C", "activity change, negative = cytotoxicity": "-3.49%"}, {"smiles": "CO/N=C(/C(=O)N[C@@H]1C(=O)N2C(C(=O)O)=C(Cn3nnc(C)n3)CS[C@H]12)c1csc(N)n1", "activity change, negative = cytotoxicity": "0.632% [at 42.5 µM]"}, {"smiles": "CCCOC(=O)CCCCC(=O)OCCC", "activity change, negative = cytotoxicity": "-2.62%"}, {"smiles": "CCOC(=O)CCCCCCCCC(=O)OCC", "activity change, negative = cytotoxicity": "3.97%"}, {"smiles": "CCCO", "activity change, negative = cytotoxicity": "0.561%"}, {"smiles": "CC(C)COC(=O)/C=C/c1ccccc1", "activity change, negative = cytotoxicity": "-2.18%"}, {"smiles": "BrC/C=C/CBr", "activity change, negative = cytotoxicity": "20.7% [at 18.9 µM]"}, {"smiles": "CC(C)COC(=O)COc1ccc(Cl)cc1Cl", "activity change, negative = cytotoxicity": "0.516%"}, {"smiles": "CCS(=O)(=O)CCn1c([N+](=O)[O-])cnc1C", "activity change, negative = cytotoxicity": "15% [at 42.5 µM]"}, {"smiles": "CCc1nccnc1C", "activity change, negative = cytotoxicity": "10.8%"}, {"smiles": "CC(C)c1ccccc1O", "activity change, negative = cytotoxicity": "0.256%"}, {"smiles": "CCCCC(CC)CNC(=O)CC(C)OC(=O)CCC(=O)O", "note": "(stereo not given)", "activity change, negative = cytotoxicity": "-13.7% [at 42.5 µM]"}, {"smiles": "COc1ccc(NS(=O)(=O)c2ccc(N)cc2)nn1", "activity change, negative = cytotoxicity": "-2.1% [at 42.5 µM]"}, {"smiles": "CC(CC(=O)O)CC(C)(C)C", "note": "(stereo not given)", "activity change, negative = cytotoxicity": "3.22%"}, {"smiles": "CC(C)C(=O)Nc1cccc(C(F)(F)F)c1", "activity change, negative = cytotoxicity": "0.894% [at 42.5 µM]"}, {"smiles": "CC(=O)N1CCN(c2ccc(O)cc2)CC1", "activity change, negative = cytotoxicity": "-0.354% [at 42.5 µM]"}, {"smiles": "CC(C)SCc1ccco1", "activity change, negative = cytotoxicity": "0.0448% [at 42.5 µM]"}, {"smiles": "CC(C)CCO", "activity change, negative = cytotoxicity": "2.53%"}, {"smiles": "COC(/C=C(\\C)CCC=C(C)C)OC", "activity change, negative = cytotoxicity": "-6.48%"}, {"smiles": "NC(=O)NNC(N)=O", "activity change, negative = cytotoxicity": "-11%"}]}]}
